Assay outcomes as filed in PubChem.
PNC inhibitor: perinucleolar compartment assembly inhibition. hit rate 3.1% among 140,000. activity change (PNC), negative = inhibition, % at 10 µM. PC3M PTB-GFP, PNC prevalence imaging, 16 h; stronger effect = lower value;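 active = readout at or below -70, meaning at least 70% loss of cells showing the perinucleolar compartment, a nuclear body marking cancer cells; inconclusive = readout between -30 and a set limit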;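 note: plate controls were DMSO wells for no effect and camptothecin positive control wells for full effect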
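Compounds are pinned in duplicate onto adhered PC3M cells stably expressing GFP-tagged PTB and incubated 16 h at 37 C. Cells are then fixed, nuclei stained with Hoechst, and PNC-positive cells counted.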
ALOX12 inhib: blocks human 12-lipoxygenase activity; purified 12-hLO, xylenol orange hydroperoxide absorbance; Potency, µM (top dose mostly 57.1 µM), without a hit: top-dose activity change, negative = inhibition, most hits filed as inhibitors; hit rate 0.12% among 150,000; AID 1452; active = well fitted inhibition curve with a large enough effect; inconclusive = small, poorly fitted or top-dose-only effect; note: potency is the fitted concentration of half-maximal effect; nearly all actives have a fitted effect of over 55% in size
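Lipoxygenase turnover measured by absorbance at 573 and 405 nm after Fe-XO development. Human 12hLO 150 nM, arachidonate 40 uM, pH 7.0 Hepes buffer with detergent; 15 min compound preincubation, 30 min reaction.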
LMNA splice mod: changes lamin A minigene splicing in HeLa cells. HeLa LMNA splicing GFP/RFP minigene ratio, 48 h. Potency, µM (doses to about 46.1 µM), for inactives: top-dose ratio change, negative = inhibition, actives largely listed as inhibitors. hit rate 0.01% among 200,000; active = well fitted inhibition curve with a large enough effect in the signal ratio, with a control signal flat, not every such curve was filed as active; inconclusive = small, poorly fitted or top-dose-only effect, or effect the other way, or a change in a side signal; the % refers to the signal ratio; note: potency is the fitted concentration of half-maximal effect
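S3 HeLa stable clones carrying a lamin A-EGFP splicing minigene plus DsRed2 were seeded at 600 cells/well in Opti-MEM with 2% FBS, pin-dosed and incubated 48 h at 37°C. Acumen cytometry (488 nm) gave the GFP/RFP total-intensity ratio.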
ALDH1A1 block: blocks purified human ALDH1A1 activity; P00352; Purified ALDH1A1, NADH fluorescence, propionaldehyde substrate; Potency, µM (highest dose often 75.3 µM), without a hit: at the top dose activity, negative = inhibition, usual class: inhibitors; hit rate 7.3% among 220,000; AID 1030;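 note: potency is the fitted concentration of half-maximal effect; plate controls were no enzyme wells and a reference inhibitor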
HPGD block: blocks human HPGD enzyme activity; purified HPGD, NADH fluorescence kinetic, PGE2 substrate; Potency, µM, for inactives: top-dose activity change, negative = inhibition, hits mostly inhibitors; hit rate 4.3% among 150,000; AID 894; note: potency is the fitted concentration of half-maximal effect
Target sequence (P15428 whole entry, looked up): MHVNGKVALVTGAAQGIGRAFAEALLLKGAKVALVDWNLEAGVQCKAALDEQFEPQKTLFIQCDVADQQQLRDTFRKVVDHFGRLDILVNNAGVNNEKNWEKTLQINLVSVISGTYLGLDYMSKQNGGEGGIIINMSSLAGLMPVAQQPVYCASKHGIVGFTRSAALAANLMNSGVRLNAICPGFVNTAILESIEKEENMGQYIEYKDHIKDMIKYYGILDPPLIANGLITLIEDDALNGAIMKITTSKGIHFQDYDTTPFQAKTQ
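20 nM HPGD preincubated 15 min at room temperature with compound in 50 mM Tris-HCl pH 8, 0.01% Tween 20. Started with 1 mM NAD+ and 30 uM prostaglandin E2; NADH fluorescence (360/450 nm) read 5 times over 30-s intervals, last minus first.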
* marks the source's active call; other numbers are inactive results; ? = inconclusive; . = no result shown; [ ] = remark or other dose. Shown are actives, neighbours in structure and some others; about 10% of the full set was active somewhere. Unless noted, calls come from the whole dose curve; as a rule, active = well fitted inhibition curve with a large enough effect (not every such curve was filed as active); inconclusive = small, poorly fitted or top-dose-only effect, or another doubt; inactive = no such curve, though single readings can be large or run the other way. Unless noted, % is set by controls: 0 for no effect and ±100 for the full control effect.

SMILES | PNC inhibitor | ALOX12 inhib | LMNA splice mod | ALDH1A1 block | HPGD block
CC(=O)NC(Cc1cccc(F)c1)C(=O)NC1CCN(C(=O)c2cccc(C)c2)CC1 (centres undefined) | . | . | 7%[46 µM] | 4% | .
COc1ccccc1NC(=S)NC(NC(=O)c1ccco1)C(Cl)(Cl)Cl (centres undefined) | 8 | -8% | -17% | 14µM* | -21%
CC1CCCCN1C(=O)CSc1nc(C2CC2)nc2c1cnn2-c1ccccc1 (centres undefined) | -19 | 1% | ? | 11µM* | ?
COCCNC(=O)CSc1nc(-c2ccccc2)cs1 | -13 | -3% | 8% | 0% | 32µM*
COCCNC(=O)c1ccc(-n2c(SCc3ccncc3)nc3ccccc3c2=O)cc1 | . | . | . | 1% | .
Cc1cccc(C)c1NC(=O)NC1CC2CCC(C1)N2Cc1cccs1 (centres undefined) | -83* | -3% | ? | -18% | -3%
Nc1cc(OC(=O)c2ccco2)nn1S(=O)(=O)c1ccc(F)cc1 | 17 | -6% | -9% | 14µM* | .
[O-]/C(=C(\C(=S)NCc1ccc2c(c1)OCO2)[n+]1ccccc1)c1ccc(Cl)s1 | . | . | -16%[46 µM] | 16µM* | .
Cc1oc(-c2ccccc2)cc1C(=O)Nc1ccc2ccccc2c1 | -11 | ? | 15% | 32µM* | ?
CCn1c(C)nc([N+](=O)[O-])c1Sc1ccc(F)cc1 | ? | -5% | ? | ? | -27%
CCN(CC)S(=O)(=O)c1ccc(Oc2ccc(S(=O)(=O)N(CC)CC)cc2)cc1 | ? | -3% | ? | -8% | -4%
COC(=O)c1c(NC(=O)CN2CCCc3ccccc32)sc(C)c1C | 8 | -4% | ? | 20µM* | -12%
O=C(CCN1C(=O)C2C3CCC(C3)C2C1=O)Nc1ccc(Br)cc1 (centres undefined) | ? | -4% | ? | ? | -9%
COC(=O)c1ccccc1Sc1ncnc2onc(C)c12 | . | . | . | 4% | .
Cc1ccc(C2(O)CN(c3ccccc3)C3=[N+]2CCS3)cc1 (centres undefined) | 12 | -2% | -9% | 1% | 0%
CN(C)c1ccc(C2NCC(CCl)O2)cc1 (centres undefined) | -22 | -1% | 0%[0.0737 µM] | 1.4µM* | -5%
COc1ccc(NC(=O)c2cc(C(C)C)on2)c(OC)c1 | 13 | -6% | -11% | 4µM* | ?
CCOC(=O)c1cc(-c2cccc([N+](=O)[O-])c2)nc2[nH]c(=O)[nH]c(=O)c12 | . | . | . | 14µM* | .
Cc1ccc(C(c2nnnn2Cc2ccccc2)N2CCN(Cc3ccccc3)CC2)cc1 (centres undefined) | ? | -5% | -2% | 22µM* | 0%
COc1cc(Br)cc2cc(C(=O)N3CCCCC3C)c(=O)oc12 (centres undefined) | 1 | -4% | -3% | ? | 13µM*
CCCOC(=O)CCCCCCCCC(O)CN1CCCCC1 (centres undefined) | . | . | . | 18µM* | .
CCN(CC)S(=O)(=O)c1ccc(OC)c(NC(=O)CSc2ccccc2)c1 | 35 | 2% | -2% | -11% | -15%
Cc1nnc(C)n1N | . | . | 4%[46 µM] | 7% | .
CCCC(=O)Nc1ccc(C(=O)n2ccc(C)n2)cc1 | . | . | . | 16% | .
O=[N+]([O-])c1ccc(O)c2cccnc12 | . | . | ? | -2% | .
SMILES | PNC inhibitor | ALOX12 inhib | LMNA splice mod | ALDH1A1 block | HPGD block
COc1cccc(CNC(=O)c2ccc(CN3CC(=O)N4CCCCC4C3=O)cc2)c1 (centres undefined) | . | . | 3%[46 µM] | . | .
COc1cccc(-c2cc(C(F)(F)F)n3nc(C(=O)N4CCCCC4c4cccnc4)cc3n2)c1 (centres undefined) | . | . | . | 22µM* | .
CCOC(=O)c1cc2sccc2n1CC(=O)N1CCCc2ccccc21 | 4 | -8% | 5% | -4% | -22%
Cc1sc2c3ccsc3ccc2[n+]1C | . | . | . | 4.5µM* | .
CS(=O)(=O)N1N=C(c2ccccc2)CC1c1ccc2c(c1)OCO2 (centres undefined) | -27 | -2% | ? | 2.4µM* | -8%
O=C1CC(Cc2ccccc2)C(=O)N1Cc1ccco1 (centres undefined) | -10 | -8% | 4% | 2.8µM* | -14%
S=C(c1nc2ccccc2[nH]1)N1CCOCC1 | ? | -6% | -1% | 13µM* | ?
O=C(CSc1ncnc2ccccc12)c1cccs1 | . | . | . | 11µM* | .
Nc1nc(NC2CC2)c2ncn([C@H]3C=C[C@@H](CO)C3)c2n1 | . | . | 26% | . | .
COC(=O)CN1C(=O)C(C)(C)c2cc(S(=O)(=O)Nc3ccc(C(C)C)cc3)ccc21 | . | . | 3%[46 µM] | . | .
COc1ccc(/C=C\C(=O)NC2CC(=O)N(c3ccccc3)C2)cc1OC (centres undefined) | . | . | 16%[46 µM] | . | .
NCCc1c(-c2ccccc2)n(-c2ccccc2)c2ccccc12 | . | . | 11%[9.22 µM] | ? | .
Cc1ccc(/C=C/C2=C[C@]3(C)C[C@]2(C)[C@H](c2ccc(C)cc2)CC3=O)cc1 | . | 1% | . | ? | -5%
O=c1c2c3c(sc2n(CCN2CCOCC2)c(=O)n1Cc1ccco1)CCCCC3 | -28 | -18% | ? | 7.9µM* | -14%
COc1ccc(-n2c(=S)[nH]c3cc(C(=O)NCCCN4CCCC4=O)ccc3c2=O)c(OC)c1 | -26 | 1% | -20% | 14µM* | -16%
O=C(CSc1ccc(-c2ccco2)nn1)NCc1ccc(F)cc1 | -15 | -2% | -3% | ? | -14%
O=C(NC(=S)Nc1ccccc1N1CCCCC1)c1ccc(-c2cccc([N+](=O)[O-])c2)o1 | 3 | -3% | 3% | ? | -21%
CN1CCN(C(=O)CCCOc2ccc(Cl)cc2Cl)CC1 | -13 | -5% | -2% | ? | 20µM*
O=C(NCC1CCCO1)C(Cc1ccccc1)N1C(=O)C2C3C=CC(C4CC34)C2C1=O (centres undefined) | . | . | . | 0% | .
O=C(NNC(=S)NC(=O)c1sc2ccccc2c1Cl)c1ccc(Cl)cc1 | 10 | 0% | ? | 28µM* | -24%
O=S(=O)(CCN1CCN(C(c2ccccc2)c2ccccc2)CC1)C(F)(F)F | 27 | -3% | ? | 0.35µM* | -6%
O=C(NCCC[N+]1=CC=N[C@H]1c1ccccc1)N1CCCc2nc(-c3ccc(Br)cc3)ccc21 | . | . | . | -6%[13.5 µM] | .
CCOc1ccc(NC(=O)Nc2ccc3nsnc3c2)cc1 | . | . | ? | 2% | .
O=C(CSc1nnc(-c2cccs2)o1)N1CCc2ccccc21 | ? | -1% | 1% | 11% | -14%
CCN(CC)C(=O)CCCOc1ccc(Cl)cc1Cl | -30 | -6% | 1% | -2% | 25µM*
CC(C)c1ccc(CN(C(=O)/C=C/c2ccco2)C2CCS(=O)(=O)C2)cc1 (centres undefined) | . | . | . | 18µM* | .
Cc1cc(C(=O)O)ccc1N/C=C1\CCCC(C)C1=O (centres undefined) | -5 | 9% | -1% | -13% | -12%
